Many of the other results were omitted from the sample, so hits are more common in it than they were.
A647 fluor = A647 region autofluorescence; Compound fluorescence, A647 channel (570/671 nm), Tris buffer; max dye-equivalent concentration, M; 59,000 tested, under 10 active; AID 592; call rule not given here;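 further: values scaled relative to a standard on each plate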
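Tris 100 mM pH 8.0; cpd + A647 stds pin-transferred; 15 min RT; CCD imager, ex 570/em 671. Output = A647-equivalent conc. per cpd conc.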
GBA mod = human lysosomal glucosylceramidase modulation. purified enzyme, resorufin glucoside fluorescence (screen aimed at inhibitors), 20 min. Potency, µM. hit rate 1.1% among 48,000. AID 360; in the data active means potency below about 15 µM; inconclusive means mostly about 16 µM to 33 µM;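 further: potency means the concentration at half of the fitted maximal effect; the screen sought inhibitors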
Target sequence (P04062 whole entry, looked up): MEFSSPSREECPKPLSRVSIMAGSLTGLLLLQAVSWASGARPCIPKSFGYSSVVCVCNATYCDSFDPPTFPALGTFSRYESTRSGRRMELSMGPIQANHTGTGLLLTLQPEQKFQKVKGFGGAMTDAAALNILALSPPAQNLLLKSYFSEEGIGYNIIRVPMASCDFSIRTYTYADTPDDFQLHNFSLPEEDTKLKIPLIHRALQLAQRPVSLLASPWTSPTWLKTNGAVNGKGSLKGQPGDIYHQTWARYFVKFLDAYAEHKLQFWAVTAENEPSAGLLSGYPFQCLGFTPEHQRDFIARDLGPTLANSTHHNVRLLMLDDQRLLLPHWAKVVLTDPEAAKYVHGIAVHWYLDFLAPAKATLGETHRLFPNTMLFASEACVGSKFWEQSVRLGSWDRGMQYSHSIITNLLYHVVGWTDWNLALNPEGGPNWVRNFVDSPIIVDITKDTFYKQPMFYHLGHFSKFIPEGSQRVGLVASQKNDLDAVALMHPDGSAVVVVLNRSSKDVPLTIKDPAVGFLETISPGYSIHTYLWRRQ
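Normal human glucocerebrosidase (0.2 nM final) was assayed with resorufin β-D-glucopyranoside (30 uM final) in 50mM citric acid/KH2PO4, 10mM sodium taurocholate, 0.01% tween-20, pH 5.9. Compounds were titrated; fluorescence (Ex 548, Em 600) read after 20 min at RT.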
A350 autofl = A350 region autofluorescence. Compound autofluorescence, 340/450 nm, Alexa 350 dye-equivalents; stronger effect = higher value. max dye-equivalent concentration, M. hit rate 11% among 59,000. AID 590
AID923 = qHTS Assay for Allosteric/Competitive Inhibitors of Caspase-1: Spectroscopic Profiling in AFC Spectral Region; compound fluorescence, AFC spectral region (405/520 nm); hit rate 1.1% among 75,000; Potency, µM (top dose mostly 57.5 µM), for the others: at the top dose fluorescence increase, actives largely listed as activators; active means well fitted activation curve with a large enough effect; inconclusive means small, poorly fitted or top-dose-only effect; further: potency means the concentration at half of the fitted maximal effect; 0% is about no effect
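Baseline compound fluorescence (AFC region, 405 nm ex/520 nm em) taken from the intercept of kinetic reads with 50 nM caspase-1 and 5 uM Ac-WEHD-AFC; normalized to an on-plate AFC standard curve; compounds titrated up to 57 uM.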
4-MU autofl = 4-MU region autofluorescence. compound autofluorescence, 340/450 nm, 4-MU equivalents; stronger effect = higher value. max dye-equivalent concentration, M. hit rate 11% among 59,000
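Compounds in 100 mM Tris, pH 8.0, incubated 15 min at room temperature, then fluorescence read at 340 nm excitation/450 nm emission. Signal converted to 4-MU dye-equivalent concentration using an on-plate six-point 4-MU standard curve.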
The depositor's hits bear a star; i = inactive; u = inconclusive; x = no result shown; [ ] = dose if it differs, or a comment. Unless noted, no stated cut-off is given here; in the data, active means max dye-equivalent concentration above about 10 nM; inconclusive means mostly about 1.1 nM to 9.6 nM; inactive means weaker than that.

SMILES	A647 fluor	GBA mod	A350 autofl	AID923	4-MU autofl
COc1ccccc1C(=O)Nc1ccc2c(c1)nc(CN1CCN(C(C)=O)CC1)n2C	5.8e-09	u	1.04e-08M*	-0.3%	u
CCOc1cc2[nH]c(=O)n(CCC(=O)NCCc3ccccc3)c(=O)c2cc1OCC	1e-09	>76.9	1.49e-08M*	0.3%	1.42e-08M*
CCCCN1CSC(=S)N(Cc2ccccc2)C1	1e-09	x	i	0.5%[11.5 µM]	i
CCn1cc(-c2cc(C(F)(F)F)n3nc(C(=O)O)cc3n2)c(C)n1	1e-09	>76.9	6.33e-08M*	14.8%	5.75e-08M*
CC(=O)c1cc2c(cc1NC(=O)CSc1nnc(C)s1)OCO2	1e-09	>76.9	7.34e-08M*	1.0%	6.33e-08M*
COCCNc1nc(-c2ccccc2OC)nc2ccccc12	5.1e-09	x	i	-1.2%	i
COc1ccc(CCn2c(=O)[nH]c3cc(C(=O)NCCCN4CCOCC4)ccc3c2=O)cc1OC	5.2e-09	>76.9	i	1.1%	i
O=c1cnc2cnc(OCc3ccccc3)nc2n1Cc1ccc(F)cc1	2.55e-08	x	i	1.0%	i
Cc1ccc(-c2cc(C(=O)N3CCN(C(=O)c4ccco4)CC3)no2)cc1	1e-09	>76.9	i	1.6%	i
Cc1cc(N)c2cc(OCCOc3ccc4nc(C)cc(N)c4c3)ccc2n1	x	x	x	18.5%[11.5 µM]	x
CC1CCN(CC(=O)N2c3ccccc3Sc3cc4ccccc4cc32)CC1	1e-09	x	u	1.2%[11.5 µM]	u
O=C(NCCCN1CCCCC1)c1ccc2c(=O)n(CCc3ccccc3)c(=O)[nH]c2c1	2.8e-09	>76.9	2.77e-08M*	2.1%	2.95e-08M*
O=C(c1cc2nc(-c3ccco3)cc(C(F)(F)F)n2n1)N1CCN(c2ccccc2)CC1	x	x	x	5.8%	x
CCCCCNC(=O)c1ccc2c(=O)n(CC3CCCO3)c(=O)[nH]c2c1 (stereo not drawn)	1e-09	11*	2.17e-08M*	0.5%	2.26e-08M*
O=C(c1cc2nc(-c3ccco3)cc(C(F)(F)F)n2n1)N1CCN(c2ccccn2)CC1	7.04e-08	>76.9	3.39e-08M*	17.2%	2.52e-08M*
CCN(CC)CCNC(=O)c1ccc2c(=O)n(CCc3ccccc3)c(=O)[nH]c2c1	1e-09	>76.9	2.55e-08M*	0.6%	2.62e-08M*
CCCCCCCCCCCCOCC1CO1 (stereo not drawn)	x	x	x	3.6%	x
O=C(c1cc2nc(-c3ccc(F)cc3)cc(C(F)(F)F)n2n1)N1CCCC1	x	x	x	0.4%	x
O=c1[nH]c(N2CCc3ccccc3C2)nc2c1CCCC2	1.21e-08	4.56*	i	-5.6%	i
CN1CCN(C(=O)c2cc3nc(-c4ccccc4)cc(C(F)(F)F)n3n2)CC1	1.51e-08	>76.9	1.93e-08M*	-2.2%	1.63e-08M*
C/C(=N/Nc1ccc2ccccc2n1)c1ccccc1O	1e-09	x	i	-0.9%[11.5 µM]	i
CCCn1c(=S)[nH]c2cc(C(=O)NCC3CCCO3)ccc2c1=O (stereo not drawn)	x	x	x	-0.5%	x
COc1ccccc1C(=O)Nc1ccc2c(c1)nc(CCNC(C)=O)n2C	1e-09	>76.9	i	0.3%	i
CC(C)CC1OCCC=CC1C (stereo not drawn)	x	x	x	-2.7%[11.5 µM]	x
C=CCNc1ncnc2c1[nH]c1ccccc12	2.6e-08	i	2.94e-08M*	0.9%	2.58e-08M*
SMILES	A647 fluor	GBA mod	A350 autofl	AID923	4-MU autofl
c1ccc(Nc2nc(-c3ccc4c(c3)OCO4)nc3ccccc23)cc1	2e-09	x	i	1.4%	i
COCCn1c(=O)[nH]c2cc(C(=O)NCCN3CCN(c4cccc(Cl)c4)CC3)ccc2c1=O	1e-09	x	u	1.0%	u
COc1ccc(O)c(C(=O)c2cnn(C(=O)c3cc(C)oc3C)c2)c1	2.11e-08	>76.9	1.21e-08M*	-0.1%	u
CCOCCCNc1ncnc2c1[nH]c1ccccc12	2.82e-08	>76.9	u	0.4%	i
CCCc1cc(=O)[nH]c(SCC(=O)Nc2cc3c(cc2C(C)=O)OCO3)n1	2.57e-08	>76.9	5.55e-08M*	-1.1%	4.59e-08M*
Cc1cc(C)nc(SCC(=O)c2cc3ccccc3oc2=O)n1	7.8e-09	>76.9	i	1.5%	i
CN(C)c1cccc(C(=O)n2cc(C(=O)c3cc(F)ccc3O)cn2)c1	5e-09	>76.9	1.63e-08M*	-0.3%	u
COc1ccc(Cn2c(=O)[nH]c3cc(C(=O)NCCCN4CCCCC4)ccc3c2=O)cc1	3.6e-09	>76.9	3.45e-08M*	0.7%	3.62e-08M*
O=C(CSc1nc2ccccc2o1)c1cc2ccccc2oc1=O	1.35e-08	>76.9	1.08e-08M*	17.6%	u
c1ccc(CNc2ncnc3ccc(-c4ccc5c(c4)OCO5)cc23)cc1	9.4e-09	x	i	2.8%	i
